Results reported in PubChem BioAssay (Tox21).
“And” between values parts separate entries of the source, which are not always exact repeats. Equal values may be shown once. Results filed as inconclusive are left out. The source made the active and inactive calls. Unless noted, calls come from the whole dose curve; as a rule, active = well fitted curve in the direction sought with a large enough effect in the repeat runs; inconclusive = weak or mixed curves; inactive = no such curve, though single readings can be large; an effect the other way counts as inactive or inconclusive.

Experiments:
[1] = qHTS assay to identify small molecule antagonists of the retinoid acid receptor (RAR) signaling pathway - cell viability counter screen (AID 1159551); note: nearly all actives have a fitted effect of over 35% in size; note: potency is the fitted concentration of half-maximal effect
How it was run: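 C3RL4 RARE-luciferase line; cpds + retinol 1 uM final, 6 h, 37 C/5% CO2; CellTiter-Glo ATP luminescence, 30 min RT.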

[2] = qHTS assay to identify small molecule antagonists of the retinoic acid receptor (RAR) signaling pathway (AID 1159552; note: nearly all actives have a fitted effect of over 50% in size; note: potency is the fitted concentration of half-maximal effect)
How it was run: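 Test chemicals and DMSO controls were pin-transferred onto C3RL4 cells a day after seeding; retinol (1 uM final) followed at once. Luminescent reporter output was quantified after 6 hr of co-incubation and 30 min with detection reagent.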

[3] = qHTS assay to identify small molecule antagonists of the estrogen related receptor (ERR) signaling pathway from Tox21 library - cell viability counter screen (AID 1224834); note: nearly all actives have a fitted effect of over 30% in size; note: potency is the fitted concentration of half-maximal effect
How it was run: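 Multiplexed viability counter screen in ERR cells: 17.5 h compound exposure at 37 C, CellTiter-Fluor added, 30 min at 37 C/5% CO2, fluorescence read.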

[4] = biological target: Luciferin 4-monooxygenase (Photinus pyralis) (UniProt P08659); test: qHTS assay to identify small molecule inhibitors of firefly luciferase (AID 1224835); note: nearly all actives have a fitted effect of over 25% in size; note: potency is the fitted concentration of half-maximal effect
How it was run: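 Inhibition of purified Photinus luciferase is measured by luminescence. Substrate levels (D-luciferin, ATP) sit at their KM values. Each compound is tested in a concentration series.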

[5] = qHTS assay to identify small molecule agonists of the constitutive androstane receptor (CAR) signaling pathway - cell viability counter screen (AID 1224836); note: nearly all actives have a fitted effect of over 45% in size; note: potency is the fitted concentration of half-maximal effect
How it was run: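 23 h treatment, 37 C, 5% CO2. Cell line: HepG2 stably expressing hCAR with a CYP2B6-2.2kb construct. Co-treatment: PK11195, 0.75 uM final. Read-out: CellTiter-Fluor fluorescence intensity.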

[6] = qHTS assay to identify small molecule antagonists of the constitutive androstane receptor (CAR) signaling pathway - cell viability counter screen (AID 1224837); note: nearly all actives have a fitted effect of over 45% in size; note: potency is the fitted concentration of half-maximal effect
How it was run: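 Read-out: CellTiter-Fluor fluorescence after 23 hr at 37 C/5% CO2. Cells: HepG2 double-stable for hCAR and CYP2B6-2.2kb. Compounds tested at 15 concentrations in the presence of CITCO, final concentration 50 nM.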

[7] = biological target: Nuclear receptor subfamily 1 group I member 3 (Homo sapiens) (UniProt Q14994); test: qHTS assay to identify small molecule agonists of the constitutive androstane receptor (CAR) signaling pathway (AID 1224839); note: nearly all actives have a fitted effect of over 15% in size; note: potency is the fitted concentration of half-maximal effect
How it was run: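 Compounds tested at 15 concentrations on HepG2 cells stably harbouring hCAR and CYP2B6-2.2kb reporter constructs, co-treated with PK11195 (0.75 uM final), 24 h at 37 C; luminescent reporter signal quantified.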

[8] = biological target: Thyrotropin receptor (Homo sapiens) (UniProt P16473); test: qHTS assay to identify small molecule agonists of the thyroid stimulating hormone receptor (TSHR) signaling pathway (AID 1224843; calls by dose curve; note: nearly all actives have a fitted effect of over 45% in size; note: potency is the fitted concentration of half-maximal effect)
How it was run: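 Agonist activity read as cAMP rise via d2/cryptate HTRF competition, 1 h room-temperature detection, in HEK293 cells expressing TSHR. Fifteen-point titrations, each run in triplicate, with a 30 min room-temperature incubation beforehand.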

[9] = qHTS assay to identify small molecule antagonists of the estrogen related receptor signaling pathway with the pleiotropic PPARgamma coactivator (PGC) from Tox21 10K library - cell viability counter screen (AID 1224840; active = well fitted cell-killing curve with a large enough effect in the repeat runs, not every such curve was filed as active; note: nearly all actives have a fitted effect of over 40% in size; note: potency is the fitted concentration of half-maximal effect)
How it was run: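 Fluorescence read-out of CellTiter-Fluor viability reagent, added after cells had been exposed to compound in DMSO for 17.5 h at 37 C; 30 min development at 37 C/5% CO2. Cells: PGC/ERR line, 2,000/well.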

[10] = qHTS assay to identify small molecule antagonists of the estrogen related receptor signaling pathway with the pleiotropic PPARgamma coactivator (PGC) from Tox21 10K library (AID 1224841; call rule not given here; note: actives are mostly falling curves and most rising ones were filed inactive; nearly all actives have a fitted effect of over 50% in size; note: potency is the fitted concentration of half-maximal effect)
How it was run: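 Luminescence read-out (One-Glo luciferase reagent, 30 min at room temperature) from PGC/ERR cells exposed to DMSO-dissolved test compounds for 18 h at 37 C; cells, 2,000 per well, had been preincubated 6 h before compound transfer.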

[11] = qHTS assay to identify small molecule agonists of the estrogen related receptor signaling pathway with the pleiotropic PPARgamma coactivator (PGC) from Tox21 10K library (AID 1224842); note: nearly all actives have a fitted effect of over 15% in size
How it was run: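 Luminescence from One-Glo (30 min, room temperature) measured after PGC/ERR cells had 18 h at 37 C with pinned compound (23 nL in DMSO). Cells had been seeded at 2,000 per well and pre-incubated 6 h.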

[12] = qHTS assay to identify small molecule agonists of the hypoxia (HIF-1) signaling pathway - cell viability counter screen (AID 1224844; calls by dose curve; note: nearly all actives have a fitted effect of over 50% in size; note: potency is the fitted concentration of half-maximal effect)
How it was run: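 CellTiter-Glo luminescence read-out, 30 min RT, taken in the same wells as the beta-lactamase HRE reporter assay; HRE-bla ME-180 cells, 0.5% dialyzed FBS, 17 hr compound treatment at 37C, 5% CO2.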

[13] = biological target: Nuclear receptor subfamily 1 group I member 3 (Homo sapiens) (UniProt Q14994); test: qHTS assay to identify small molecule antagonists of the constitutive androstane receptor (CAR) signaling pathway (AID 1224838);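 note: HepG2 cells stably expressing hCAR with CYP2B6 luciferase reporter stimulated by CITCO; nearly all actives have a fitted effect of over 40% in size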; note: potency is the fitted concentration of half-maximal effect
How it was run: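 Read-out: ONE-Glo luciferase luminescence after 30 min at room temperature. HepG2-CYP2B6-hCAR double-stable cells, compounds in 15-point titration plus 50 nM CITCO final, 24 h at 37 C/5% CO2.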

Measured: Potency

Sequence of Nuclear receptor subfamily 1 group I member 3 (Homo sapiens) (Q14994 whole entry, looked up): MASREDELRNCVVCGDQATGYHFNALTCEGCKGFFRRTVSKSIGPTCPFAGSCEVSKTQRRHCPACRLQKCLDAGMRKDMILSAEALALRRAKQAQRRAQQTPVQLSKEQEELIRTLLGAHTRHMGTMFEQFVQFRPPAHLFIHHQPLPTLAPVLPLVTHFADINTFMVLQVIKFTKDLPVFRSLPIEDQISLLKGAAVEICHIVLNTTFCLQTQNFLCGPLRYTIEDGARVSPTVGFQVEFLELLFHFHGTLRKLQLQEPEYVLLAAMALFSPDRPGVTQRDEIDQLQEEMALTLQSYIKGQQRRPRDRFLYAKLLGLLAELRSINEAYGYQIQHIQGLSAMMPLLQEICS
Sequence of Luciferin 4-monooxygenase (Photinus pyralis) (P08659 whole entry, looked up): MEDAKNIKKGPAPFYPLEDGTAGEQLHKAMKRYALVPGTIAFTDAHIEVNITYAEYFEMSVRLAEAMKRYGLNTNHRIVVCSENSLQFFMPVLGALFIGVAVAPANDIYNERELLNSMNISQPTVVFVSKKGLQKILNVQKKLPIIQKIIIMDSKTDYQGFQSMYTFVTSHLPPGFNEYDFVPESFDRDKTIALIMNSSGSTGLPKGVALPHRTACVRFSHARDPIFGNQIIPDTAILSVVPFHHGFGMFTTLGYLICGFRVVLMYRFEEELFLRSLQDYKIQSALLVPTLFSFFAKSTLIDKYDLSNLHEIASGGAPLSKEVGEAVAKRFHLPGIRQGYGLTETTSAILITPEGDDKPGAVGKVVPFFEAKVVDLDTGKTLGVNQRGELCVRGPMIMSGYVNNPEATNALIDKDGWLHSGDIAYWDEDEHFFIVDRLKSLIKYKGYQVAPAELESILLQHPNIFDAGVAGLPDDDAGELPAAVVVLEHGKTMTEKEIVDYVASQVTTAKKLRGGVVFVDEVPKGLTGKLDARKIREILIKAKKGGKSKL
Sequence of Thyrotropin receptor (Homo sapiens) (P16473 whole entry, looked up): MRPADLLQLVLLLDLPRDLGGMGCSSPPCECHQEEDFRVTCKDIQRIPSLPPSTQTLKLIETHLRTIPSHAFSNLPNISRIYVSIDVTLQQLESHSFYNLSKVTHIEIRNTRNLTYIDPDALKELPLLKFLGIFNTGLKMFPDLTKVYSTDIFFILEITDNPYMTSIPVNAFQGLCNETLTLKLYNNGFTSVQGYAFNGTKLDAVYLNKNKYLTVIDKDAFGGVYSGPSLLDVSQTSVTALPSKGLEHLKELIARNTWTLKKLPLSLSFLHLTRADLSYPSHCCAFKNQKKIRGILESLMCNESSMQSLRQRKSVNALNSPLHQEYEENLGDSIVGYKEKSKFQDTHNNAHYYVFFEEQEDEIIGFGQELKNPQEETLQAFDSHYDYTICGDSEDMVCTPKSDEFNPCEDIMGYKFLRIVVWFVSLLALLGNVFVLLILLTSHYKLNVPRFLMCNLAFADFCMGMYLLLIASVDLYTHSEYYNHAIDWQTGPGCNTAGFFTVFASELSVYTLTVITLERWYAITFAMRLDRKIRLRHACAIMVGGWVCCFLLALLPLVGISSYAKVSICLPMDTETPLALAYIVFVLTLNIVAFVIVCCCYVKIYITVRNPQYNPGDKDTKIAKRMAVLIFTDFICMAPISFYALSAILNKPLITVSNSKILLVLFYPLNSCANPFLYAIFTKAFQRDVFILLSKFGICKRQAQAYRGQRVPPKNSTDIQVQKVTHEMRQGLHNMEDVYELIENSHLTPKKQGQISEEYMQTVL

CC(=O)c1ccc(-c2ccccc2)cc1
active: [4] 31.7 µM | [7] 48.6 µM
inactive: [1] | [2] | [3] | [5] | [6] | [8]

CCCCCCCCCCBr
not listed: [7] | [8] | [13]
inactive: all other assays above

CC(C)(c1ccc(O)c(-c2ccccc2)c1)c1ccc(O)c(-c2ccccc2)c1
active: [1] 54.5 µM | [2] 54.5 µM | [3] 61.1 µM | [5] 54.5 µM | [6] 68.6 µM | [7] 17.2 µM | [9] 54.5 µM | [10] 48.6 µM | [12] 17.4 µM
inactive: [4]

COS(=O)(=O)c1ccc(C)cc1
not listed: [7] | [10] | [11] | [13]
inactive: all other assays above

Cc1cccc(OP(=O)(Oc2cccc(C)c2)Oc2cccc(C)c2)c1
active: [7] 30.6 µM
not listed: [10] | [11] | [12]
inactive: all other assays above

CN(C)CCc1c[nH]c2ccc(O)cc12
not listed: [10] | [11]
inactive: all other assays above

Cl/C=C\CCl
not listed: [13]
inactive: all other assays above

ClC1=C(Cl)[C@]2(Cl)[C@@H]3[C@@H](Cl)[C@H](Cl)C[C@@H]3[C@@]1(Cl)C2(Cl)Cl
not listed: [8]
inactive: all other assays above

N#C/C=C/c1ccccc1
not listed: [8] | [10] | [11]
inactive: all other assays above

ClCc1ccccc1CCl
not listed: [10] | [11] | [12]
inactive: all other assays above

N#Cc1ccc(O)cc1
not listed: [10] | [11] | [13]
inactive: all other assays above

COP(N)(=S)OC
not listed: [11] | [13]
inactive: all other assays above

CCOC(=O)c1ccccc1S(=O)(=O)NC(=O)Nc1nc(Cl)cc(OC)n1
not listed: [10] | [11]
inactive: all other assays above

ClC1=C(Cl)[C@]2(Cl)[C@@H]3[C@@H](Cl)[C@@H](Cl)C[C@@H]3[C@@]1(Cl)C2(Cl)Cl
not listed: [8] | [11]
inactive: all other assays above

CC(C)CBr
not listed: [9] | [10]
inactive: all other assays above

Cc1ccc(CCl)cc1
not listed: [11] | [12]
inactive: all other assays above

Fc1ccc(Oc2ccnc3cc(Cl)cc(Cl)c23)cc1
active: [4] 35.6 µM | [7] 27.3 µM
inactive: [1] | [2] | [3] | [5] | [6] | [9]

CCCCCCCCCC[N+](C)(C)CCCCCCCCCC
inactive: [4] | [7] | [8]
active: [1] 61.1 µM | [2] 12.2 µM | [3] 43.3 µM | [5] 43.3 µM | [6] 24.3 µM | [13] 27.3 µM | [9] 27.3 µM | [12] 27.5 µM

O=C1C=CC(=O)c2ccccc21
inactive: [7] | [11]
active: [1] 15.4 µM | [2] 27.3 µM | [3] 61.1 µM | [4] 20 µM | [5] 54.5 µM | [6] 43.3 µM | [10] 34.4 µM | [12] 11 µM

COC12CC[C@@]3(C[C@@H]1C(C)(O)C(C)(C)C)[C@H]1Cc4ccc(O)c5c4[C@@]3(CCN1CC1CC1)[C@H]2O5 (stereo partly specified)
active: [1] 60.7 µM | [2] 54.1 µM | [3] 27.1 µM | [5] 43 µM | [6] 54.1 µM | [13] 48.2 µM | [9] 43 µM | [10] 60.7 µM
inactive: [4] | [7] | [8]

c1cc[c]([Sb]([c]2ccccc2)[c]2ccccc2)cc1
active: [2] 61.1 µM | [7] 15.4 µM
not listed: [9] | [10] | [11] | [13]
inactive: all other assays above

COP(=O)(CCC(=O)NCO)OC
not listed: [13]
inactive: all other assays above

N#Cc1ccccc1Cl
not listed: [7] | [10] | [13]
inactive: all other assays above

CCC(C)(C)C(=O)OC1=C(c2ccc(Cl)cc2Cl)C(=O)OC12CCCCC2
active: [4] 31.7 µM | [12] 49 µM
not listed: [11]
inactive: all other assays above

CCS(=O)(=O)c1cccnc1S(=O)(=O)NC(=O)Nc1nc(OC)cc(OC)n1
active: [7] 54.5 µM
not listed: [10]
inactive: all other assays above

C[As+](C)(C)CC(=O)[O-]
not listed: [10]
inactive: all other assays above

CCCCOP(=O)(CCCC)OCCCC
not listed: [7] | [8] | [10] | [12]
inactive: all other assays above

Oc1ccc2ccc3cccc4ccc1c2c34
active: [4] 79.6 µM | [7] 61.1 µM
not listed: [10] | [11]
inactive: all other assays above

Oc1ccccc1Br
not listed: [8] | [10] | [11] | [13]
inactive: all other assays above

CCSC(C)CC1CC(=O)C(/C(CC)=N/OC/C=C/Cl)=C(O)C1 (stereo unspecified)
active: [10] 2.11 µM
not listed: [7] | [11] | [13]
inactive: all other assays above

CC(C)(COCC1CO1)COCC1CO1 (stereo unspecified)
not listed: [10] | [11] | [12]
inactive: all other assays above

CC(O)C#N (stereo unspecified)
active: [13] 30.6 µM
not listed: [10] | [11] | [12]
inactive: all other assays above

COCC(=O)N(c1c(C)cccc1C)[C@H](C)C(=O)OC
not listed: [11]
inactive: all other assays above

Cn1[nH]nnc1=S
active: [4] 22.4 µM
not listed: [10] | [11]
inactive: all other assays above

Clc1ccc(Oc2ccccc2)cc1
not listed: [8] | [10] | [11]
inactive: all other assays above

N#CSCSC#N
inactive: [4] | [7] | [10] | [11]
active: [1] 27.9 µM and 30.3 µM | [2] 24.9 µM | [3] 62.5 µM and 60.5 µM | [5] 44.2 µM and 48.1 µM | [6] 27.9 µM and 27 µM | [13] 19.8 µM and 24.1 µM | [9] 55.7 µM and 53.9 µM | [12] 17.8 µM and 8.62 µM

CCOP(=S)(OCC)SCS(=O)(=O)CC
not listed: [10]
inactive: all other assays above

C[C@@H](Oc1ccc(Cl)cc1Cl)C(=O)O
not listed: [7] | [10] | [11] | [12] | [13]
inactive: all other assays above

N#CCCC(Br)(C#N)CBr (stereo unspecified)
inactive: [7] | [11]
active: [1] 68.6 µM | [2] 21.7 µM | [4] 35.6 µM | [13] 68.6 µM | [8] 4.86 µM | [12] 19.5 µM
